# Results taken from the supplement of paper PMC8728848.
# Shown is part of a subset that was picked to be rich in the strongest signals.
# B1: PX9961X-pdi-531-24-531 (Parabacteroides distasonis) (protein)
# chain: DLTEEIHSSVIAENYYNNAGEVMAAMMRPWGHFCGTMQVAQSPWSCNELSSDCAAWPQKGRHGYDNGDWIRLHRHQWIPTDGQVVDAWKKLFEGIGYANNFLTDTENIDFEALQVPMSKAQAQAEMRVYRAYCYWYVMDMFGTAPICEKIGEINPSSKSRAELFAWIEKELNESIPSLSESKTETYGRVSKWGAYALLARLYLNAEIYTGQARWDDCIAACDELAKGGFALDKKWNDTFRADNDKRSTEIIWSIVYDEVYAKGMGWYQRWLHYAHQTGWDLQSGPWNGLVTQPTFYDSFADNDLRKIEGFLIGKQYPRKVDENGNYYYDTTAEPLKGSEEYNGQDLVFVNYIKSMTEGEENSGARSIKYEIQPGTTGDMNNDWVMFRYSEVIYNKAEALMRKNGGKATQEVVDMINSVRQRSFKAEDWEKAKYTTATLTMDEFLAEKGREFAFEGIRRTDLVRFNKFVTTSWWDKTASNEPKRNIFPIPQRQLDANANLSPNEANSLF
# Key:
# Assay in all cases: glycan array binding signal (z-score within array); higher = stronger binding
# Conditions in all cases: glycan notation: IUPAC condensed, linker removed
# [1] = target: Gal(b1-4)GlcNAc(b1-3)Gal(b1-4)GlcNAc(b1-3)Gal(b1-4)GlcNAc(b1-3)Gal(b1-4)GlcNAc(b1-2)[Gal(b1-4)GlcNAc(b1-3)Gal(b1-4)GlcNAc(b1-3)Gal(b1-4)GlcNAc(b1-3)Gal(b1-4)GlcNAc(b1-6)]Man(a1-6)[Gal(b1-4)GlcNAc(b1-3)Gal(b1-4)GlcNAc(b1-3)Gal(b1-4)GlcNAc(b1-3)Gal(b1-4)GlcNAc(b1-2)Man(a1-3)]Man(b1-4)GlcNAc(b1-4)[Fuc(a1-6)]GlcNAc
# In short: (§1)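 Glycan array data were curated from 3228 arrays in the Consortium for Functional Glycomics database and kept only where the protein sequence was available. Glycan names were converted to IUPAC-condensed notation, and columns mapping to the same glycan were averaged. The binding signal is a within-array Z-score, averaged across arrays of the same protein sequence at different concentrations or buffers and across linkers. Negative Z-scores can be read as non-binding.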
# [2] = target: Gal(b1-4)GlcNAc(b1-3)Gal(b1-4)GlcNAc(b1-3)Gal(b1-4)GlcNAc(b1-3)Gal(b1-4)GlcNAc(b1-3)Gal(b1-4)GlcNAc(b1-2)[Gal(b1-4)GlcNAc(b1-3)Gal(b1-4)GlcNAc(b1-3)Gal(b1-4)GlcNAc(b1-3)Gal(b1-4)GlcNAc(b1-3)Gal(b1-4)GlcNAc(b1-6)]Man(a1-6)[Gal(b1-4)GlcNAc(b1-3)Gal(b1-4)GlcNAc(b1-3)Gal(b1-4)GlcNAc(b1-3)Gal(b1-4)GlcNAc(b1-3)Gal(b1-4)GlcNAc(b1-2)Man(a1-3)]Man(b1-4)GlcNAc(b1-4)[Fuc(a1-6)]GlcNAc
# In short: as §1
# [3] = target: Gal(b1-4)GlcNAc(b1-3)Gal(b1-4)GlcNAc(b1-3)GalNAc
# In short: as §1
# [4] = target: Gal(b1-4)GlcNAc(b1-6)[Gal(b1-3)]GalNAc
# In short: as §1
# GalNAc(a1-3)Gal = target: GalNAc(a1-3)Gal
# In short: as §1
# [5] = target: GalNAc(b1-3)Gal(a1-4)Gal(b1-4)GlcNAc
# In short: as §1
# [6] = target: GalNAc(b1-3)Gal(a1-6)Gal(b1-4)Glc
# In short: as §1
# GalNAc(b1-4)Gal(b1-4)Glc = target: GalNAc(b1-4)Gal(b1-4)Glc
# In short: as §1
# [7] = target: GlcNAc(a1-4)Gal(b1-4)GlcNAc(b1-3)Gal(b1-4)GlcNAc
# In short: as §1
# [8] = target: GlcNAc(b1-3)Gal(b1-4)GlcNAc(b1-3)Gal(b1-4)GlcNAc(b1-3)Gal(b1-4)GlcNAc(b1-2)[GlcNAc(b1-3)Gal(b1-4)GlcNAc(b1-3)Gal(b1-4)GlcNAc(b1-3)Gal(b1-4)GlcNAc(b1-6)]Man(a1-6)[GlcNAc(b1-3)Gal(b1-4)GlcNAc(b1-3)Gal(b1-4)GlcNAc(b1-3)Gal(b1-4)GlcNAc(b1-2)Man(a1-3)]Man(b1-4)GlcNAc(b1-4)[Fuc(a1-6)]GlcNAc
# In short: as §1
# [9] = target: GlcNAc(b1-3)Gal(b1-4)GlcNAc(b1-6)[GlcNAc(b1-3)]Gal(b1-4)GlcNAc
# In short: as §1
# Kdn(a2-3)Gal(b1-4)GlcNAc = target: Kdn(a2-3)Gal(b1-4)GlcNAc
# In short: as §1
# [10] = target: Neu5Ac(a2-3)Gal(b1-3)GlcNAc(b1-3)GalNAc
# In short: as §1
# [11] = target: Neu5Ac(a2-3)Gal(b1-3)[Neu5Ac(a2-6)]GlcNAc(b1-3)[Fuc(a1-3)[Gal(b1-4)]GlcNAc(b1-6)]Gal(b1-4)Glc
# In short: as §1
# [12] = target: Neu5Ac(a2-3)Gal(b1-4)GlcNAc(b1-2)[Neu5Ac(a2-3)Gal(b1-4)GlcNAc(b1-6)]Man(a1-6)[Neu5Ac(a2-3)Gal(b1-4)GlcNAc(b1-2)Man(a1-3)]Man(b1-4)GlcNAc(b1-4)GlcNAc
# In short: as §1
# [13] = target: Neu5Ac(a2-3)Gal(b1-4)GlcNAc(b1-3)Gal(b1-4)GlcNAc(b1-3)[Neu5Ac(a2-3)Gal(b1-4)GlcNAc(b1-3)Gal(b1-4)GlcNAc(b1-6)]GalNAc
# In short: as §1
# [14] = target: Neu5Ac(a2-3)[GalNAc(b1-4)]Gal(b1-4)Glc
# In short: as §1
# [15] = target: Neu5Ac(a2-6)Gal(b1-4)GlcNAc(b1-2)Man(a1-3)[Man(a1-6)]Man(b1-4)GlcNAc(b1-4)GlcNAc
# In short: as §1
# Neu5Ac(a2-6)GalNAc = target: Neu5Ac(a2-6)GalNAc
# In short: as §1
# [16] = target: Neu5Ac(a2-8)Neu5Ac(a2-3)Gal(b1-3)GalNAc(b1-4)[Neu5Ac(a2-3)]Gal(b1-4)Glc
# In short: as §1
# [17] = target: Neu5Ac(a2-8)Neu5Ac(a2-3)Gal(b1-4)GlcNAc
# In short: as §1
# [18] = target: Neu5Ac(a2-8)Neu5Gc(a2-3)Gal(b1-4)GlcNAc
# In short: as §1
binder,measurement,setting,value
B1,glycan array binding signal (z-score),[1],3.6
same,glycan array binding signal (z-score),[2],3.41
same,glycan array binding signal (z-score),[3],0.788
same,glycan array binding signal (z-score),[4],-0.374
same,glycan array binding signal (z-score),GalNAc(a1-3)Gal,0.96
same,glycan array binding signal (z-score),[5],-0.236
same,glycan array binding signal (z-score),[6],2.61
same,glycan array binding signal (z-score),GalNAc(b1-4)Gal(b1-4)Glc,-0.106
same,glycan array binding signal (z-score),[7],-0.352
same,glycan array binding signal (z-score),[8],0.524
same,glycan array binding signal (z-score),[9],-0.581
same,glycan array binding signal (z-score),Kdn(a2-3)Gal(b1-4)GlcNAc,-0.114
same,glycan array binding signal (z-score),[10],-0.825
same,glycan array binding signal (z-score),[11],0.188
same,glycan array binding signal (z-score),[12],0.2
same,glycan array binding signal (z-score),[13],-0.773
same,glycan array binding signal (z-score),[14],-0.049
same,glycan array binding signal (z-score),[15],-0.755
same,glycan array binding signal (z-score),Neu5Ac(a2-6)GalNAc,-0.425
same,glycan array binding signal (z-score),[16],0.572
same,glycan array binding signal (z-score),[17],-0.116
same,glycan array binding signal (z-score),[18],14.4
